These results are taken from PubChem BioAssay (Tox21).

Inconclusive results are not listed. Where a call stands in place of a potency, no number is given. A number with no mark means an inactive call. Calls of active or inactive are those of the source. Calls follow the shape of the dose curve; as a rule, active = well fitted cell-killing curve with a large enough effect in the repeat runs; inconclusive = weak or mixed curves, or effect the other way; inactive = flat fitted curve, though single readings scatter.

The nature of the assay: qHTS assay to identify small molecule antagonists of the estrogen receptor alpha (ER-alpha) signaling pathway using the BG1 cell line in the presence of 0.1 nM 17-beta-estradiol - cell viability counter screen (AID 1259241). Also: nearly all actives have a fitted effect of over 40% in size. The settings on record: VM7Luc4E2 (BG1) viability, CellTiter-Fluor protease, 22 h, 0.1 nM estradiol agonist added; series mostly up to 92.4 µM. The source says:
National Center for Advancing Translational Sciences [NCATS]
NIH Chemical Genomics Center [NCGC]
U.S. Environmental Protection Agency [EPA]
National Institutes of Environmental Health Sciences [NIEHS]
National Toxicology Program [NTP]
U.S. Food and Drug Administration [FDA]
Estrogen receptor (ER), a member of the nuclear hormone receptor plays an important role in development, metabolic homeostasis and reproduction. Two subtypes of ER, ER-alpha and ER-beta, have similar expression patterns with some uniqueness in both types. Endocrine disrupting chemicals (EDCs) and their interactions with steroid hormone receptors like ER causes disruption of normal endocrine function. Therefore, it is important to understand the effect of environmental chemicals in ER signaling pathway. For identifying ER antagonists, VM7Luc4E2 cell line was used to screen against Tox21 compound libraries.
VM7Luc4E2 cell line (provided by Denison MS, University of California) endogenously express full-length ER-alpha and is stably transfected with a plasmid containing four estrogen responsive elements (ERE) upstream of a luciferase reporter gene. The current screening for identification of ER-alpha inhibitors against Tox21 compound libraries used lower concentration (0.1 nM) of 17beta-Estradiol as a stimulator. The cytotoxicity of the Tox21 compound libraries against VM7Luc4E2 cell line was tested by measuring live-cell protease activity using CellTiter-Fluor assay in the same wells.
Tox21 Assay Protocol Summary:
VM7Luc4E2 cells were cultured in phenol red free assay medium containing 10% charcoal stripped FBS for 5 days prior to the assay. The cells were dispensed at 4,000 cells/well in 4 uL of assay medium into white wall/solid-bottom 1536-well plates (Corning Life Sciences, Corning, NY) using a Multidrop Combi (ThermoFisher Scientific, Waltham, MA) dispenser. After the assay plates were incubated at 37C and 5% CO2 for 24 hr, 23 nL of compounds dissolved in DMSO, positive controls or DMSO only was transferred to the assay plates by a Pintool station (Kalypsys, San Diego, CA). The transfer of compounds was followed by the addition of 1 uL of 0.1 nM (final concentration) agonist (17beta-Estradiol)/assay medium using a Flying Reagent Dispenser (FRD, Aurora Discovery, San Diego, CA). The plates were incubated at 37C and 5% CO2 for 22 hr. For cytotoxicity assay, 1 uL of CellTiter-Fluor reagent (Promega Corporation, Madison, WI) was added to each well using the FRD and after 30 min incubation at 37C and 5% CO2, The fluorescence intensity was measured using ViewLux plate reader (PerkinElmer, Shelton, CT).
A general note: In qHTS, concentration-response curves come from the screen itself.
For `C=C(C)C(=O)OC(C)C`, the Potency entry is “inactive”.

On to `Oc1ccc2c(c1)OCO2`, for which the Potency entry is “inactive”.

As to `CCCCCCCCCCCCCCCCCBr`, the activity change, negative = cytotoxicity was 5.52% [at 19 µM].

Turning to `NC1CCN(c2nc3c(cc2F)c(=O)c(C(=O)O)cn3-c2ccc(F)cc2F)C1` (stereo not given), the Potency result was “inactive”.

Regarding `CC(C)(C)c1cc(CCC(=O)OCC(COC(=O)CCc2cc(C(C)(C)C)c(O)c(C(C)(C)C)c2)(COC(=O)CCc2cc(C(C)(C)C)c(O)c(C(C)(C)C)c2)COC(=O)CCc2cc(C(C)(C)C)c(O)c(C(C)(C)C)c2)cc(C(C)(C)C)c1O`, the Potency entry is “inactive”.

As to `Cn1c(=O)c2c(ncn2CC(O)CO)n(C)c1=O` (stereo not given), the Potency result is “inactive”.

With `C#CCOC(=O)[C@@H](C)Oc1ccc(Oc2ncc(Cl)cc2F)cc1`, the Potency entry was “inactive”.

As for `Cc1cccc(Oc2ccccc2)c1`, the Potency result is “inactive”.

With `CCOC(=O)CC(=O)c1cc(F)c(Cl)nc1Cl`, the Potency result is “inactive”.

Regarding `CCN(CCO)CCCC(C)Nc1ccnc2cc(Cl)ccc12` (stereo not given), the activity change, negative = cytotoxicity is -6.05% [at 8.39 µM].

Take `Nc1ccc(C(=O)N2CC3CC(CN(Cc4ccccc4)C3)C2)cc1`: the Potency entry was “inactive”.

For `CN1CCC(OC(c2ccccc2)c2ccccc2)CC1`, the Potency entry was “inactive”.

Turning to `CN1CCC(=C2c3ccccc3C=Cc3ccccc32)CC1`, the Potency result is “inactive”.

On to `CC(C)NCC(O)COc1ccc(CC(N)=O)cc1` (stereo not given), for which the Potency entry is “inactive”.

Consider `NC[C@H]1O[C@H](O[C@H]2[C@H](O)[C@@H](O[C@H]3O[C@H](CO)[C@@H](O)[C@H](N)[C@H]3O)[C@H](N)C[C@@H]2N)[C@H](O)[C@@H](O)[C@@H]1O`, for which the activity change, negative = cytotoxicity is 2.35% [at 8.39 µM].

Take `CC(=O)OCCc1ccccc1`: the Potency entry is “inactive”.

Consider `CN1CCC(=C2c3ccccc3CCc3sccc32)CC1`, for which the Potency result was “inactive”.

In the case of `Cc1ccc(O)c([C@H](CCN(C(C)C)C(C)C)c2ccccc2)c1`, the Potency result was “inactive”.

On to `CC(C)(Oc1ccc(Cl)cc1)C(=O)OCCCOC(=O)C(C)(C)Oc1ccc(Cl)cc1`, for which the Potency result is “inactive”.

For `O=C1Nc2cc(Cl)ccc2Oc2ccccc21`, the Potency result is “inactive”.

With `CCOC(=O)[C@H](CCc1ccccc1)N[C@H]1CCc2ccccc2N(CC(=O)O)C1=O`, the Potency entry was “inactive”.

For `N#Cc1cc2ccccc2c2ccccc12`, the Potency entry is “inactive”.

With `Cc1ccc(C(N)=O)cc1N`, the Potency result was “inactive”.

For `NC(=S)N/N=C/c1cccnc1`, the Potency result is “inactive”.

Regarding `Oc1ccc(O)c2c(O)cccc12`, the Potency result was “inactive”.

With `CCCCCCCCCO`, the Potency result is “inactive”.

On to `CCCCOC(O)CC` (stereo not given), for which the Potency entry was “inactive”.

For `O=C(Cl)c1ccc([N+](=O)[O-])cc1`, the Potency entry was “inactive”.

For the compound `CCc1nn(C2CCCCC2)c2cc(C3(C#N)CCC(C(=O)O)CC3)ccc12` (stereo not given), the Potency entry was “inactive”.

Consider `CC(=O)OC/C=C/c1ccccc1`, for which the Potency result was “inactive”.

As for `CC(=O)SCc1ccco1`, the Potency result was “inactive”.

On to `CCCCCCOC(=O)CCC`, for which the Potency entry is “inactive”.

With `N[C@H]1C(O)O[C@H](CO)[C@H](O)[C@@H]1O` (stereo not given in full), the Potency result was “inactive”.

Take `COCCOCCOCCOCCOC`: the Potency entry is “inactive”.

For `CN(C)CC[C@@H](c1ccc(Br)cc1)c1ccccn1`, the Potency entry is “inactive”.

Consider `CC(C)NCC(O)c1cc(O)cc(O)c1` (stereo not given), for which the Potency entry was “inactive”.

Regarding `CCOC(=O)C1=NN(c2ccccc2)C(=O)C1`, the Potency entry is “inactive”.

As to `O=S1(=O)c2cccc3cccc(c23)N1CCCN1CCN(c2ccc(F)cc2)CC1`, the Potency entry was “inactive”.

As to `CC(=O)N(O)CCCCCNC(=O)CCC(=O)N(O)CCCCCNC(=O)CCC(=O)N(O)CCCCCN`, the Potency result was “inactive”.

`CC(=O)c1ccc2c(c1)[C@H](NC(=O)c1ccc(F)cc1)[C@@H](O)C(C)(C)O2`: the Potency result is “inactive”.
